# The supplement of paper PMC8728848
# This is one part of a sample in which the strongest signals are shown more often than they occur.
# Experiments:
# Assay in all cases: glycan array binding signal (z-score within array); higher = stronger binding
# Settings in all cases: glycan notation: IUPAC condensed, linker removed
# [1] = target: Fuc(a1-2)Gal(b1-3)GalNAc(b1-3)Gal
# Outline: (§1)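 Glycan array data came from 3228 arrays in the Consortium for Functional Glycomics database, and only arrays with an available protein sequence were kept. Glycan names were put into IUPAC-condensed notation, and columns mapping to the same glycan were averaged. The binding signal is a within-array Z-score, averaged across arrays of one protein sequence run at different concentrations or buffers and across linkers. A negative Z-score can be read as non-binding.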
# [2] = target: Fuc(a1-2)Gal(b1-3)GlcNAc(b1-2)Man(a1-3)[Fuc(a1-2)Gal(b1-3)GlcNAc(b1-2)Man(a1-6)]Man(b1-4)GlcNAc(b1-4)[Fuc(a1-6)]GlcNAc
# Outline: as §1
# [3] = target: Fuc(a1-2)Gal(b1-4)GlcNAc(b1-3)GalNAc
# Outline: as §1
# [4] = target: Fuc(a1-2)Gal(b1-4)[Fuc(a1-3)]GlcNAc(b1-3)GalNAc
# Outline: as §1
# [5] = target: Fuc(a1-2)[Gal(a1-3)]Gal(b1-3)GlcNAc
# Outline: as §1
# [6] = target: Fuc(a1-2)[Gal(a1-3)]Gal(b1-3)GlcNAc(b1-2)Man(a1-3)[Fuc(a1-2)[Gal(a1-3)]Gal(b1-3)GlcNAc(b1-2)Man(a1-6)]Man(b1-4)GlcNAc(b1-4)GlcNAc
# Outline: as §1
# [7] = target: Fuc(a1-2)[Gal(a1-3)]Gal(b1-4)[Fuc(a1-3)]Glc
# Outline: as §1
# [8] = target: Fuc(a1-2)[GalNAc(a1-3)]Gal(b1-4)GlcNAc
# Outline: as §1
# Fuc(a1-4)GlcNAc = target: Fuc(a1-4)GlcNAc
# Outline: as §1
# [9] = target: Gal(a1-3)Gal(b1-3)GlcNAc(b1-2)Man(a1-3)[Gal(a1-3)Gal(b1-3)GlcNAc(b1-2)Man(a1-6)]Man(b1-4)GlcNAc(b1-4)GlcNAc
# Outline: as §1
# [10] = target: Gal(a1-3)Gal(b1-3)[Fuc(a1-4)]GlcNAc(b1-2)Man(a1-3)[Gal(a1-3)Gal(b1-3)[Fuc(a1-4)]GlcNAc(b1-2)Man(a1-6)]Man(b1-4)GlcNAc(b1-4)GlcNAc
# Outline: as §1
# Gal(a1-4)GlcNAc = target: Gal(a1-4)GlcNAc
# Outline: as §1
# Gal(a1-6)Glc = target: Gal(a1-6)Glc
# Outline: as §1
# Gal(b1-3)Gal(b1-4)GlcNAc = target: Gal(b1-3)Gal(b1-4)GlcNAc
# Outline: as §1
# [11] = target: Gal(b1-3)[Fuc(a1-4)]GlcNAc(b1-2)Man(a1-3)[Gal(b1-3)[Fuc(a1-4)]GlcNAc(b1-2)Man(a1-6)]Man(b1-4)GlcNAc(b1-4)GlcNAc
# Outline: as §1
# [12] = target: Gal(b1-3)[Fuc(a1-4)]GlcNAc(b1-3)Gal(b1-3)[Fuc(a1-4)]GlcNAc
# Outline: as §1
# [13] = target: Gal(b1-3)[GlcNAc(b1-6)]GalNAc
# Outline: as §1
# [14] = target: Gal(b1-4)GlcNAc(b1-3)Gal(b1-4)[Fuc(a1-3)GlcNAc(b1-6)]Gal(b1-4)Glc
# Outline: as §1
# Gal3S(b1-4)Glc = target: Gal3S(b1-4)Glc
# Outline: as §1
# Gal6S(b1-4)GlcNAc6S = target: Gal6S(b1-4)GlcNAc6S
# Outline: as §1
# GalNAc(b1-3)GalNAc = target: GalNAc(b1-3)GalNAc
# Outline: as §1
# [15] = target: GalNAc(b1-4)GlcNAc(b1-2)Man(a1-3)[GalNAc(b1-4)GlcNAc(b1-2)Man(a1-6)]Man(b1-4)GlcNAc(b1-4)GlcNAc
# Outline: as §1
# [16] = target: GlcNAc(a1-4)Gal(b1-4)GlcNAc(b1-3)Gal(b1-4)GlcNAc
# Outline: as §1
# [17] = target: GlcNAc(a1-4)Gal(b1-4)GlcNAc(b1-3)Gal(b1-4)[Fuc(a1-3)]GlcNAc(b1-3)Gal(b1-4)[Fuc(a1-3)]GlcNAc
# Outline: as §1
# [18] = target: GlcNAc(b1-2)Man(a1-3)[GlcNAc(b1-2)Man(a1-6)]Man(b1-4)GlcNAc(b1-4)[Fuc(a1-6)]GlcNAc
# Outline: as §1
# [19] = target: GlcNAc(b1-2)[GlcNAc(b1-4)]Man(a1-3)[GlcNAc(b1-4)][GlcNAc(b1-2)[GlcNAc(b1-6)]Man(a1-6)]Man(b1-4)GlcNAc(b1-4)GlcNAc
# Outline: as §1
# GlcNAc(b1-4)GlcNAc = target: GlcNAc(b1-4)GlcNAc
# Outline: as §1
# [20] = target: Man(a1-2)Man(a1-2)Man(a1-3)Man
# Outline: as §1
# [21] = target: Man(a1-2)Man(a1-3)[Man(a1-2)Man(a1-6)]Man
# Outline: as §1
# [22] = target: Man(a1-2)Man(a1-6)[Man(a1-3)]Man(a1-6)[Man(a1-2)Man(a1-2)Man(a1-3)]Man(b1-4)GlcNAc(b1-4)GlcNAc
# Outline: as §1
# [23] = target: Neu5Ac(a2-3)Gal(b1-3)GalNAc6S
# Outline: as §1
# [24] = target: Neu5Ac(a2-3)Gal(b1-4)GlcNAc6S
# Outline: as §1
# [25] = target: Neu5Ac(a2-3)Gal(b1-4)[Fuc(a1-3)]GlcNAc(b1-3)Gal(b1-4)GlcNAc
# Outline: as §1
# [26] = target: Neu5Ac(a2-3)Gal(b1-4)[Fuc(a1-3)]GlcNAc(b1-3)GalNAc
# Outline: as §1
# [27] = target: Neu5Ac(a2-6)Gal(b1-4)GlcNAc(b1-3)Gal(b1-4)GlcNAc(b1-3)Gal(b1-4)GlcNAc
# Outline: as §1
# [28] = target: Neu5Ac(a2-6)Gal(b1-4)GlcNAc(b1-3)Gal(b1-4)[Fuc(a1-3)]GlcNAc(b1-3)Gal(b1-4)[Fuc(a1-3)]GlcNAc
# Outline: as §1
# [29] = target: Neu5Ac(a2-6)Gal(b1-4)GlcNAc6S
# Outline: as §1
# [30] = target: Neu5Gc(b2-6)Gal(b1-4)GlcNAc
# Outline: as §1
binder,measurement,setting,value
"Flo11 (Saccharomyces cerevisiae), P08640 (protein) MQRPFLLAYLVLSLLFNSALGFPTALVPRGSSEGTSCNSIVNGCPNLDFNWHMDQQNIMQYTLDVTSVSWVQDNTYQITIHVKGKENIDLKYLWSLKIIGVTGPKGTVQLYGYNENTYLIDNPTDFTATFEVYATQDVNSCQVWMPNFQIQFEYLQGSAAQYASSWQWGTTSFDLSTGCNNYDNQGHSQTDFPGFYWNIDCDNNCGGTKSSTTTSSTSESSTTTSSTSESSTTTSSTSESSTTTSSTSESSTSSSTTAPATPTTTSCTKEKPTPPTTTSCTKEKPTPPHHDTTPCTKKKTTTSKTCTKKTTTPVPTPSSSTTESSSAPVPTPSSSTTESSSAPVTSSTTESSSAPVPTPSSSTTESSSAPVTSSTTESSSAPVTSSTTESSSAPVPTPSSSTTESSSAPVTSSTTESSSAPVTSSTTESSSAPVTSSTTESSSAPVTSSTTESSSAPVPTPSSSTTESSSAPVTSSTTESSSAPVPTPSSSTTESSSAPVTSSTTESSSAPVPTPSSSTTESSSAPAPTPSSSTTESSSAPVTSSTTESSSAPVPTPSSSTTESSSTPVTSSTTESSSAPVPTPSSSTTESSSAPVPTPSSSTTESSSAPAPTPSSSTTESSSAPVTSSTTESSSAPVPTPSSSTTESSSAPVPTPSSSTTESSSAPVPTPSSSTTESSSAPVTSSTTESSSAPVTSSTTESSSAPVPTPSSSTTESSSAPVPTPSSSTTESSSAPVPTPSSSTTESSSAPVTSSTTESSSAPVPTPSSSTTESSSAPVPTPSSSTTESSSAPVPTPSSSTTESSVAPVPTPSSSSNITSSAPSSTPFSSSTESSSVPVPTPSSSTTESSSAPVSSSTTESSVAPVPTPSSSSNITSSAPSSIPFSSTTESFSTGTTVTPSSSKYPGSQTETSVSSTTETTIVPTKTTTSVTTPSTTTITTTVCSTGTNSAGETTSGCSPKTVTTTVPTTTTTSVTTSSTTTITTTVCSTGTNSAGETTSGCSPKTITTTVPCSTSPSETASESTTTSPTTPVTTVVSTTVVTTEYSTSTKPGGEITTTFVTKNIPTTYLTTIAPTPSVTTVTNFTPTTITTTVCSTGTNSAGETTSGCSPKTVTTTVPCSTGTGEYTTEATTLVTTAVTTTVVTTESSTGTNSAGKTTTGYTTKSVPTTYVTTLAPSAPVTPATNAVPTTITTTECSAATNAAGETTSVCSAKTIVSSASAGENTAPSATTPVTTAIPTTVITTESSVGTNSAGETTTGYTTKSIPTTYITTLIPGSNGAKNYETVATATNPISIKTTSQLATTASASSVAPVVTSPSLTGPLQSASGSAVATYSVPSISSTYQGAANIKVLGNFMWLLLALPVVF",glycan array binding signal (z-score),[1],4.03
same,glycan array binding signal (z-score),[2],0.319
same,glycan array binding signal (z-score),[3],1.35
same,glycan array binding signal (z-score),[4],5.39
same,glycan array binding signal (z-score),[5],-0.315
same,glycan array binding signal (z-score),[6],-0.389
same,glycan array binding signal (z-score),[7],-0.826
same,glycan array binding signal (z-score),[8],-0.692
same,glycan array binding signal (z-score),Fuc(a1-4)GlcNAc,0.442
same,glycan array binding signal (z-score),[9],0.723
same,glycan array binding signal (z-score),[10],0.122
same,glycan array binding signal (z-score),Gal(a1-4)GlcNAc,-0.72
same,glycan array binding signal (z-score),Gal(a1-6)Glc,-0.453
same,glycan array binding signal (z-score),Gal(b1-3)Gal(b1-4)GlcNAc,0.164
same,glycan array binding signal (z-score),[11],-0.241
same,glycan array binding signal (z-score),[12],-0.512
same,glycan array binding signal (z-score),[13],-1.34
same,glycan array binding signal (z-score),[14],-1.05
same,glycan array binding signal (z-score),Gal3S(b1-4)Glc,0.09
same,glycan array binding signal (z-score),Gal6S(b1-4)GlcNAc6S,0.193
same,glycan array binding signal (z-score),GalNAc(b1-3)GalNAc,-0.184
same,glycan array binding signal (z-score),[15],0.79
same,glycan array binding signal (z-score),[16],6.8
same,glycan array binding signal (z-score),[17],3.01
same,glycan array binding signal (z-score),[18],3.49
same,glycan array binding signal (z-score),[19],0.283
same,glycan array binding signal (z-score),GlcNAc(b1-4)GlcNAc,-0.781
same,glycan array binding signal (z-score),[20],7.09
same,glycan array binding signal (z-score),[21],-0.669
same,glycan array binding signal (z-score),[22],-1.08
same,glycan array binding signal (z-score),[23],-0.833
same,glycan array binding signal (z-score),[24],0.179
same,glycan array binding signal (z-score),[25],2.91
same,glycan array binding signal (z-score),[26],3.06
same,glycan array binding signal (z-score),[27],-0.252
same,glycan array binding signal (z-score),[28],0.359
same,glycan array binding signal (z-score),[29],-0.192
same,glycan array binding signal (z-score),[30],0.414
